Data as given in PubChem BioAssay (Tox21).
Several values for one entry are separate records, joined by “and”; a condition that tells them apart may be missing. Equal values may be shown once. Inconclusive results are not listed. Where a call stands in place of a potency, no number is given. Some compounds were tested as several samples or in several runs, with calls that do not always agree. Activity calls are given as the source filed them. Unless noted, calls come from the whole dose curve.

system: not listed separately; test: qHTS assay to identify small molecule agonists of the AP-1 signaling pathway (AID 1159526); conditions: ME-180 (cervical carcinoma) AP-1-bla reporter, beta-lactamase FRET ratio, 5 h; series mostly up to 76.8 µM; activation: at the top concentration

SMILES	outcome	activation
CCCCOCCOC(C)=O	inactive	–
CCOP(=S)(OCC)OP(=S)(OCC)OCC	inactive	–
Cc1cccc(N=Nc2ccc(N(C)C)cc2)c1	inactive	–
COc1ccc(C=O)cc1OC	–	5.46% (inactive)
CC(C)(C#N)N=NC(C)(C)C#N	inactive	–
CC1CC(=O)O1 (stereo not given)	inactive	–
CS(=O)(=O)NC(=O)c1cc(Oc2ccc(C(F)(F)F)cc2Cl)ccc1[N+](=O)[O-]	inactive	–
CC(C)(c1ccc(OCC2CO2)cc1)c1ccc(OCC2CO2)cc1 (stereo not given)	–	-10.1% (inactive)
[CH3][Sn]([Cl])([Cl])[Cl]	inactive	–
CCOP(=O)(OCC)OCC	inactive	–
CC1=C(C(=O)Nc2ccccc2)SCCO1	inactive	–
CC[n+]1c(-c2ccccc2)c2cc(N)ccc2c2ccc(N)cc21	–	-1.31% [at 35.3 µM] (inactive)
O=C(O)CF	inactive	–
CSc1nc(NC(C)C)nc(NC(C)C)n1	–	1.93% (inactive)
CCCCSP(=O)(SCCCC)SCCCC	–	10.1% (inactive)
CC(C)=CC1C(C(=O)OCc2cccc(Oc3ccccc3)c2)C1(C)C (stereo not given)	inactive	–
Cc1cc(Cl)ccc1N=CN(C)C	inactive	–
CCCCOC(=O)COC(=O)c1ccccc1C(=O)OCCCC	–	-0.452% (inactive)

SMILES	outcome	activation
COC(=O)Nc1nc2ccccc2[nH]1	–	-5.78% (inactive)
Clc1ccc(C(Cl)(Cl)Cl)cc1	inactive	–
O=NN1CCOCC1	inactive	–
CC1(C)C(C(=O)OC(C#N)c2cccc(Oc3ccccc3)c2)C1(C)C (stereo not given)	inactive	–
C=CC(Cl)CCl (stereo not given)	inactive	–
CCC/C=N/O	inactive	–
Clc1cccc(C(Cl)(Cl)Cl)n1	inactive	–
CC(C)Nc1nc(Cl)nc(NC(C)C)n1	inactive	–
Nc1ccc2ccccc2c1	inactive	–
O=C(O)c1nn(Cc2ccc(Cl)cc2Cl)c2ccccc12	–	10% [at 35.3 µM] (inactive)
Nc1ncn[nH]1	inactive	–
CNC(=S)S	inactive	–
O=[N+]([O-])c1ccc(Nc2ccccc2)cc1	inactive	–
O=S(=O)(O)C(F)(F)C(F)(F)C(F)(F)C(F)(F)C(F)(F)C(F)(F)C(F)(F)C(F)(F)F	inactive	–
Brc1ccc(Br)cc1	–	-1.68% (inactive)
C=C(C)C#N	inactive	–
O=C1CCCO1	inactive	–

target: Retinoic acid receptor RXR-alpha (Homo sapiens) (UniProt P19793); test: qHTS assay to identify small molecule agonists of the RXR signaling pathway (AID 1159527); conditions: HEK293T RXRa-UAS-bla, beta-lactamase ratio, 16 h; series mostly up to 76.8 µM; activation: at the top concentration; note: nearly all actives have a fitted effect of over 35% in size; note: potency is the fitted concentration of half-maximal effect
Summary of the method: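 Beta-lactamase reporter assay, agonist format. Engineered HEK 293T line, charcoal-stripped FBS at 2%, overnight (16 hr) exposure, fluorescence at 460 and 530 nm after 405 nm excitation.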

Sequence of Retinoic acid receptor RXR-alpha (Homo sapiens) (P19793 whole entry, looked up): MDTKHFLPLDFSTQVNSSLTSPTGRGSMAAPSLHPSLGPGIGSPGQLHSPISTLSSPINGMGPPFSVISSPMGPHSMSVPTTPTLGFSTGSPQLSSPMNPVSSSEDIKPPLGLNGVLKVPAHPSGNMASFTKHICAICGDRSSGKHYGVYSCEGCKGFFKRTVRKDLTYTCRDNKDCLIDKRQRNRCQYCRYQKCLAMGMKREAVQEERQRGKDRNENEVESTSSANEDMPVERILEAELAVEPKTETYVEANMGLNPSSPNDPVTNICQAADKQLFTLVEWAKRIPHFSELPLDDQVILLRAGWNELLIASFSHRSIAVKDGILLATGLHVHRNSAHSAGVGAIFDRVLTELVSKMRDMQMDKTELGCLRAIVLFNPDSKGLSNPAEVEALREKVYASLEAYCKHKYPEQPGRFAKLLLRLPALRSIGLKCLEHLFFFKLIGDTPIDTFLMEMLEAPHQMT

SMILES	activation	Potency
CCCCOCCOC(C)=O	4.19% (inactive)	–
Cc1cccc(N=Nc2ccc(N(C)C)cc2)c1	1.35% (inactive)	–
COc1ccc(C=O)cc1OC	-9.79% (inactive)	–
CC(C)(C#N)N=NC(C)(C)C#N	-2.84% (inactive)	–
CC1CC(=O)O1 (stereo not given)	10.3% (inactive)	–
CS(=O)(=O)NC(=O)c1cc(Oc2ccc(C(F)(F)F)cc2Cl)ccc1[N+](=O)[O-]	–	inactive
[CH3][Sn]([Cl])([Cl])[Cl]	–	inactive
CCOP(=O)(OCC)OCC	–	5.49 µM (active)
CC1=C(C(=O)Nc2ccccc2)SCCO1	–	inactive
O=C(O)CF	–	inactive
CSc1nc(NC(C)C)nc(NC(C)C)n1	4.38% (inactive)	–
CCCCSP(=O)(SCCCC)SCCCC	-16.9% (inactive)	–
c1ccc2c(c1)Nc1ccccc1S2	-10.1% [at 35.3 µM] (inactive)	–
Cc1cc(Cl)ccc1N=CN(C)C	–	inactive
CCCCOC(=O)COC(=O)c1ccccc1C(=O)OCCCC	–	inactive
COC(=O)Nc1nc2ccccc2[nH]1	-8.26% (inactive)	–
Clc1ccc(C(Cl)(Cl)Cl)cc1	9.76% (inactive)	–
O=NN1CCOCC1	–	inactive
C=CC(Cl)CCl (stereo not given)	10.7% (inactive)	–
CCC/C=N/O	–	inactive
Clc1cccc(C(Cl)(Cl)Cl)n1	–	inactive
CC(C)Nc1nc(Cl)nc(NC(C)C)n1	7.25% (inactive)	–
Nc1ccc2ccccc2c1	–	inactive
Nc1ncn[nH]1	–	inactive
CNC(=S)S	–	inactive
O=S(=O)(O)C(F)(F)C(F)(F)C(F)(F)C(F)(F)C(F)(F)C(F)(F)C(F)(F)C(F)(F)F	–	inactive
Brc1ccc(Br)cc1	14.3% (inactive)	–
C=C(C)C#N	–	inactive

system: not listed separately; test: qHTS assay to identify small molecule agonists of the RXR signaling pathway - cell viability counter screen (AID 1159529; active = well fitted cell-killing curve with a large enough effect in the repeat runs; note: nearly all actives have a fitted effect of over 50% in size; note: potency is the fitted concentration of half-maximal effect;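 for activity change, negative = cytotoxicity: HEK 293T cells carrying an RXR-alpha UAS beta-lactamase reporter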); conditions: RXR-alpha-bla HEK293T viability, CellTiter-Glo, 16 h; series mostly up to 76.8 µM; activity change, negative = cytotoxicity: at the top concentration
Summary of the method: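 Same-well viability check after the LiveBLAzer FRET read: CellTiter-Glo added, luminescence measured after 30 min at room temperature. Reporter HEK 293T cells had been treated with compounds for 16 hr following a 5 hr preincubation.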

SMILES	Potency	activity change, negative = cytotoxicity
CCCCOCCOC(C)=O	inactive	–
CCOP(=S)(OCC)OP(=S)(OCC)OCC	inactive	–
Cc1cccc(N=Nc2ccc(N(C)C)cc2)c1	inactive	–
COc1ccc(C=O)cc1OC	–	8.86% (inactive)
CC(C)(C#N)N=NC(C)(C)C#N	inactive	–
CC1CC(=O)O1 (stereo not given)	–	7.69% (inactive)
CS(=O)(=O)NC(=O)c1cc(Oc2ccc(C(F)(F)F)cc2Cl)ccc1[N+](=O)[O-]	inactive	–
CC(C)(c1ccc(OCC2CO2)cc1)c1ccc(OCC2CO2)cc1 (stereo not given)	49.6 µM (active) and inactive	–
[CH3][Sn]([Cl])([Cl])[Cl]	inactive	–
CCOP(=O)(OCC)OCC	inactive	–
COP(=S)(OC)SCn1nnc2ccccc2c1=O	inactive	–
CC1=C(C(=O)Nc2ccccc2)SCCO1	inactive	–
CC[n+]1c(-c2ccccc2)c2cc(N)ccc2c2ccc(N)cc21	inactive	–
O=C(O)CF	inactive	–
CSc1nc(NC(C)C)nc(NC(C)C)n1	inactive	–
CCCCSP(=O)(SCCCC)SCCCC	inactive	–
c1ccc2c(c1)Nc1ccccc1S2	–	-5.33% [at 35.3 µM] (inactive)
CC(C)=CC1C(C(=O)OCc2cccc(Oc3ccccc3)c2)C1(C)C (stereo not given)	inactive	–
Cc1cc(Cl)ccc1N=CN(C)C	inactive	–

SMILES	Potency	activity change, negative = cytotoxicity
CCCCOC(=O)COC(=O)c1ccccc1C(=O)OCCCC	inactive	–
COC(=O)Nc1nc2ccccc2[nH]1	inactive	–
Clc1ccc(C(Cl)(Cl)Cl)cc1	inactive	–
O=NN1CCOCC1	inactive	–
CC1(C)C(C(=O)OC(C#N)c2cccc(Oc3ccccc3)c2)C1(C)C (stereo not given)	inactive	–
C=CC(Cl)CCl (stereo not given)	inactive	–
CCC/C=N/O	inactive	–
Clc1cccc(C(Cl)(Cl)Cl)n1	inactive	–
CCCCCCCCCc1ccc(O)cc1	55.5 µM (active)	–
CC(C)Nc1nc(Cl)nc(NC(C)C)n1	inactive	–
Nc1ccc2ccccc2c1	inactive	–
O=C(O)c1nn(Cc2ccc(Cl)cc2Cl)c2ccccc12	inactive	–
Nc1ncn[nH]1	inactive	–
CNC(=S)S	inactive	–
O=S(=O)(O)C(F)(F)C(F)(F)C(F)(F)C(F)(F)C(F)(F)C(F)(F)C(F)(F)C(F)(F)F	inactive and 19.5 µM (active)	–
Brc1ccc(Br)cc1	inactive	–
C=C(C)C#N	inactive	–
O=C1CCCO1	–	-2.47% (inactive)
